# Compound activity deposited in PubChem BioAssay by National Center for Advancing Translational Sciences (NCATS).
# HT1080 IDH1KD tx = qHTS for induction of synthetic lethality in tumor cells producing 2HG: qHTS for the HT-1080-IDH1KD cell line; HT-1080 IDH1 knockdown viability, ATP luminescence, 48 h; Potency, µM (highest dose often 46.1 µM), inactives show at the highest dose activity, negative = toxicity, actives largely listed as cytotoxic; AID 686971, 2013; 360,000 compounds, 2% hits;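 also: 0% = DMSO wells and -100% = cell-free medium wells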
#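 IDH1KD HT-1080 cells, 750/well, RPMI + 5% FBS; compound pinned after 2 h settling; 48 h, 37 °C; CellTiter-Glo luminescence; % activity normalised to DMSO and no-cell wells; curves fitted, classed by r2 and efficacy.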
# HT1080-NT tox = qHTS for induction of synthetic lethality in tumor cells producing 2HG: qHTS for the HT-1080-NT fibrosarcoma cell line; Potency, µM (titrated, usually from 46.1 µM), without a hit: at the highest dose activity, negative = less viability, actives largely listed as cytotoxic; 360,000 compounds, 1.6% hits; HT-1080-NT fibrosarcoma viability, CellTiter-Glo ATP luminescence, 48 h; AID 686970, 2013;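 also: NT is the 2HG producing partner of a matched IDH1 knockdown line; 0% = DMSO-treated cells and -100% = media-only wells without cells; nearly all actives have a fitted effect of over 55% in size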
#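 Viability by CellTiter-Glo luminescence after 48 h compound exposure at 37C of HT-1080-NT cells (750/well, RPMI, 5% FBS). % activity scaled between DMSO wells and medium-only wells, then curve-fitted and categorized by curve class.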
# KB-3-1 tox = qHTS assay for MDR1-selective chemotherapeutics: Primary screen using the parental adenocarcinoma cell KB-3-1; KB-3-1 viability, CellTiter-Glo ATP luminescence, 72 h; Potency, µM (doses to about 46.1 µM), usual class: cytotoxic; 400,000 compounds, 1.4% hits; AID 1347075, 2019; also: % is scaled to controls: 0 for no effect and ±100 for the full control effect; nearly all actives have a fitted effect of over 60% in size
#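 KB-3-1 parental drug-naive adenocarcinoma cells in DMEM/10% FBS, incubated 72 h at 37 C with pin-transferred compounds across a concentration series. Viability by CellTiter-Glo luminescence; concentration-response curves fitted after normalization.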
# SW480 rerep = A quantitative high throughput screen for small molecules that induce DNA re-replication in SW480 colon adenocarcinoma cells; SW480 DNA re-replication, Hoechst DNA content imaging, 48 h; AID 624297, 2012; Potency, µM (titrated, usually from 46.1 µM), without a hit: top-dose re-replication activation, most hits filed as activators; 340,000 compounds, 1.8% hits; also: % of control where 0% means no effect; nearly all actives have a fitted effect of over 55% in size
#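 Treated cells incubate 48 hr (37 C, 5% CO2), are stained 40 min with Hoechst, and nuclear fluorescence is enumerated; a rise in nuclei with high DNA signal marks re-replication.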
# MCF10A rerep = A quantitative high throughput screen for small molecules that induce DNA re-replication in MCF 10a normal breast cells. MCF 10A DNA re-replication, Hoechst nuclear intensity, 48 h. Potency, µM (series often up to 46.1 µM), without a hit: at the top dose activity, positive = re-replication, actives largely listed as activators. 350,000 compounds, 2.9% hits; also: % of control where 0% means no effect; nearly all actives have a fitted effect of over 50% in size
# KB-V1 cytotox = qHTS assay for MDR1-selective chemotherapeutics: Primary screen using the drug-selected MDR subline cells KB-V1 | AID 1347076, 2019 | 400,000 compounds, 3.4% hits | KB-V1 MDR cells viability, CellTiter-Glo, 72 h | Potency, µM (top dose mostly 46.1 µM), actives largely listed as cytotoxic; also: % is scaled to controls: 0 for no effect and ±100 for the full control effect; nearly all actives have a fitted effect of over 60% in size
#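 Cytotoxicity via CellTiter-Glo luminescence after 72 h compound exposure at 37 degrees C. Cells: drug-selected KB-V1 line, DMEM phenol-red free plus 10% FBS. Compounds tested at multiple concentrations; normalized data fitted to concentration-effect curves.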
# * = called active by the depositor; i = inactive; ? = inconclusive; . = not tested or not shown; [ ] = another dose, or the depositor's remark. Only some compounds are listed: those with a hit (about 8% of all), similar ones and a draw of the others. Calls follow the shape of the dose curve; as a rule, active = well fitted curve in the direction sought with a large enough effect; inconclusive = small, poorly fitted or top-dose-only effect, or another doubt; inactive = no such curve, though single readings can be large; an effect the other way counts as inactive or inconclusive. Potency is read from the fitted curve at half-maximal effect.
SMILES,HT1080 IDH1KD tx,HT1080-NT tox,KB-3-1 tox,SW480 rerep,MCF10A rerep,KB-V1 cytotox
Cc1nc([N+](=O)[O-])c(Br)n1CC(=O)c1ccc(Br)cc1,?,21µM*,?,?,?,?
CCOC(=O)CSC1=NC(=O)CS1,-2%,-2%,i,?,21µM*,i
COC(=O)C1=C(C)N(C)C(C)=C(C(=O)OC)C1c1ccccc1C,-6%,-4%,i,-2%,-1%,i
CCc1ccc(N2C(=O)Cc3c2nc(N)c(C#N)c3N)cc1,-27%,7%,i,4%,7%,?
CN(C)CCNC(=O)C(=O)Nc1ccc2c(c1)N(S(=O)(=O)c1cccs1)CCC2,?,-24%,6.5µM*,18µM*,?,?
CNC(=O)NC(=O)C(C)OC(=O)CCCc1nc2ccccc2s1 (stereo not drawn),-2%,-5%,i,-4%,-7%,i
CC(=O)Nc1cccc(-c2ccnc3c2CC(C(=O)NCCC(F)(F)F)O3)c1 (stereo not drawn),21µM*,?,?,.,.,i
CCCn1c(-c2ccc(OC)cc2)nc2ccccc21,?,-17%,?,27%,24%,18µM*
O=C(CNS(=O)(=O)c1ccccc1)OCC(=O)c1ccc([N+](=O)[O-])cc1,-4%,-4%,i,-1%,?,i
CCOC(=O)C1(Cc2ccccc2C(F)(F)F)CCN(Cc2ccc(COC)o2)CC1,?,?,18µM*,29%,?,?
COC(=O)c1c(NC(=O)/C=C/C(=O)O)sc(C)c1-c1ccc(C)c(C)c1,?,?,?,?,16µM*,i
Cc1cc(C)n2ncc(/C(N)=N/OC(=O)c3ccccc3F)c2n1,-10%,0%,i,-1%,-2%,i
CSc1cc(-c2ccccc2)n(C)c(=O)c1C#N,-2%,-20%,i,-5%,?,?
O=C(NCc1cccc(Cl)c1)C1Cc2c(-c3cccc(F)c3)ccnc2O1 (stereo not drawn),?,?,i,.,.,?
Cc1oc(-c2cccc(Cl)c2)nc1CN1CCCC(C(=O)NC(C)c2ccc3c(c2)OCCO3)C1 (stereo not drawn),16µM*,?,?,?,?,26µM*
CCOC(=O)C1(Cc2cccc(F)c2)CCN(Cc2cnc(C)s2)CC1,0%,-4%,i,-1%,-1%,?
CN(Cc1ccccc1)S(=O)(=O)c1ccc(Cl)c(C(=O)N2CCC2)c1,-1%,-3%,i,2%,18%,16µM*
NS(=O)(=O)c1cccc(NC(=O)c2ccc(NS(=O)(=O)c3cccc([N+](=O)[O-])c3)cc2)c1,-16%,1%,i,-2%,1%,i
S=c1nc(C2CCCCC2)n(-c2ccccc2)[nH]1,11%,16%,i,-30%,?,i
Cn1c(=O)c2c(nc(CN3CCc4ccccc4C3)n2Cc2ccccc2)n(C)c1=O,-24%,-17%,12µM*,-1%,?,i
O=C1N/C(=N/N=C/c2ccc(O)cc2)SC1Cc1ccccc1 (stereo not drawn),12%,-12%,i,-47%,1%,i
C=CCOc1ccc(C(=O)Nc2ccccc2C(=O)NCc2cccnc2)cc1,23µM*,21µM*,5.2µM*,?,?,3.7µM*
O=c1c(Cc2c(F)cccc2Cl)c(O)ccn1Cc1ccc(F)cc1,-9%,-19%,i,3%,20%,i
OC[C@H]1O[C@@](CO)(O[C@H]2O[C@H](CO)[C@@H](O)[C@H](O)[C@H]2O)[C@@H](O[C@H]2O[C@H](CO)[C@@H](O)[C@H](O)[C@H]2O)[C@@H]1O,3%,14%,i,-4%,-7%,i
CCOC(=O)N1CCN(C(=O)C[C@@H]2C[C@@]3(C(=O)OCC)CCC=C3N(Cc3ccc(Cl)cc3Cl)C2=O)CC1,?,-17%,i,.,.,10µM*
SMILES,HT1080 IDH1KD tx,HT1080-NT tox,KB-3-1 tox,SW480 rerep,MCF10A rerep,KB-V1 cytotox
COc1ccc(NS(=O)(=O)c2cc(NC(=O)c3sccc3C)ccc2N2CCOCC2)cc1,-5%,?,7.3µM*,?,?,i
c1ccc2c(CCc3ccncc3)cccc2c1,-3%,-5%,i,?,12%,i
COc1cc(C2=NOC(C(=O)Nc3ccc4c(c3)OCO4)C2)cc(OC)c1OC (stereo not drawn),-16%,-20%,i,-17%,-3%,i
Cc1cc(C)c2ccc(Cl)cc2n1,11%,5%,i,-16%,4%,i
OCCCCc1nccc2c1[nH]c1ccccc12,-17%,-3%,i,-8%,9%,i
Cc1ccccc1N1C(N)=NC(N)=NC1(C)C,13%,9%,i,-3%,-2%,i
CCCNS(=O)(=O)c1ccc(OCC(=O)N2CCC(C(=O)OCC)CC2)cc1,1%,0%,i,-13%,10%,i
CSc1ncccc1C(=O)OCC(=O)c1ccccc1,25%,10%,i,1%,-2%,i
CN(C)c1nc(OCCNC(=O)COc2ccccc2Cl)nc(N(C)C)n1,15%,23%,i,-1%,?,1.6µM*
CC(=O)c1ccc(NC(=O)Cn2cc(S(=O)(=O)Cc3cccc(Cl)c3)c3ccccc32)cc1,.,.,i,.,.,i
COc1ccccc1N1CCN(c2ncnc3n[nH]c(Br)c23)CC1,18µM*,?,?,.,.,?
CCN(CC)CCNc1nc2c(c(=O)n(C)c(=O)n2C)n1C/C=C(/C)Cl,4%,0%,i,0%,16µM*,i
COc1ccc(C)cc1-n1nnnc1SCC(=O)Nc1cccnc1Cl,1%,-1%,i,5%,-3%,13µM*
COc1cccc(/C=N/Nc2ncnc3scc(-c4ccccc4)c23)c1OC,11µM*,20µM*,i,?,?,i
COc1ccc(CNC(=O)c2cc(-c3ccccc3O)n[nH]2)cc1,8%,10%,i,-4%,5%,i
COc1ccc(NC(=O)C2CC(c3cc(OC)c(OC)c(OC)c3)=NO2)cc1OC (stereo not drawn),-14%,4%,i,1%,2%,13µM*
